“And” between values parts separate entries of the source, which are not always exact repeats. Equal values may be shown once. Results filed as inconclusive are left out. More than one record can exist for a structure, and the calls need not agree. The source made the active and inactive calls. Unless noted, calls follow the shape of the dose curve; as a rule, active = well fitted curve in the direction sought with a large enough effect in the repeat runs; inconclusive = weak or mixed curves; inactive = no such curve, though single readings can be large; an effect the other way counts as inactive or inconclusive.
Tests used:
[1] = A CellTox Green Cytotoxicity Assay to monitor cytotoxicity in HepG2 cells - 0 hour (AID 1224882); also: nearly all actives have a fitted effect of over 35% in size; also: potency is read from the fitted curve at half-maximal effect
In short: (§1)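 Cells and non-lytic dye reagent are dispensed together (600 HepG2 cells/well) and incubated 5 h before DMSO compound transfer. Kinetic fluorescence is then recorded in the same wells during 40 h at 37 C.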

[2] = A CellTox Green Cytotoxicity Assay to monitor cytotoxicity in HepG2 cells - 32 hour (AID 1224883); also: nearly all actives have a fitted effect of over 50% in size; also: potency is read from the fitted curve at half-maximal effect
In short: as §1

[3] = A CellTox Green Cytotoxicity Assay to monitor cytotoxicity in HEK293 cells - 8 hour (AID 1224884); also: nearly all actives have a fitted effect of over 35% in size; also: potency is read from the fitted curve at half-maximal effect
In short: (§2)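 Cells (HEK293, 600/well) and dye reagent are dispensed together. After 5 h at 37 C, 23 nL compound is pinned in. Plates stay at 37 C for 40 h with fluorescence read at 0h, 8h, 16h, 24h, 32h and 40h.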

[4] = qHTS RealTime-Glo MT Cell Viability Assay in HepG2 cells - 16 hour (AID 1224885); also: nearly all actives have a fitted effect of over 50% in size; also: potency is read from the fitted curve at half-maximal effect
In short: (§3)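 Tox21 10K library screened in qHTS format on HepG2 cells carrying RealTime-Glo reagents. Compounds were added after a 5 h preincubation, and the luminescent signal from continuous culture was measured repeatedly during 40 h treatment.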

[5] = qHTS RealTime-Glo MT Cell Viability Assay in HEK293 cells - 24 hour (AID 1224886); also: nearly all actives have a fitted effect of over 50% in size; also: potency is read from the fitted curve at half-maximal effect
In short: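 Luminescence generated by NanoLuc from substrate produced by living HEK293 cells served as the viability signal. Each value reflects the reading at its stated time point during continuous 40 h compound exposure at 37 C.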

[6] = qHTS RealTime-Glo MT Cell Viability Assay in HEK293 cells - 8 hour (AID 1224887); also: nearly all actives have a fitted effect of over 50% in size; also: potency is read from the fitted curve at half-maximal effect
In short: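 Real-time viability in HEK293: signal arises when living cells convert a prosubstrate for NanoLuc in the medium, so luminescence tracks viable cell number. Compound (23 nL, DMSO) added 5 h post-seeding; kinetic reads at 0–40 h, 37 C.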

[7] = A CellTox Green Cytotoxicity Assay to monitor cytotoxicity in HEK293 cells - 16 hour (AID 1224888); also: nearly all actives have a fitted effect of over 35% in size; also: potency is read from the fitted curve at half-maximal effect
In short: as §2

[8] = qHTS RealTime-Glo MT Cell Viability Assay in HepG2 cells - 0 hour (AID 1224889); also: nearly all actives have a fitted effect of over 50% in size; also: potency is read from the fitted curve at half-maximal effect
In short: as §3

[9] = qHTS assay to identify small molecule antagonists of the estrogen receptor alpha (ER-alpha) signaling pathway using the BG1 cell line in the presence of 0.1 nM 17-beta-estradiol - cell viability counter screen (AID 1259241); also: nearly all actives have a fitted effect of over 40% in size; also: potency is read from the fitted curve at half-maximal effect
In short: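 In this screen, hormone-deprived VM7Luc4E2 cells were seeded at 4,000 per well, dosed with compound and 0.1 nM estradiol final, and incubated 22 hr at 37C and 5% CO2; fluorogenic live-cell protease signal reported viability.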

[10] = qHTS assay to identify small molecule antagonists of the androgen receptor (AR) signaling pathway using the MDA cell line in the presence of 0.5 nM R1881 - cell viability counter screen (AID 1259242); also: nearly all actives have a fitted effect of over 45% in size; also: potency is read from the fitted curve at half-maximal effect
In short: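 Steps: plate MDA-kb2 cells, rest 5 hr at 37C without CO2; pin in compounds in DMSO; add R1881 to 0.5 nM final; incubate 16 hr; add CellTiter-Fluor, 30 min; read fluorescence.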

[11] = target: Androgen receptor (Homo sapiens) (UniProt P10275); test: qHTS assay to identify small molecule antagonists of the androgen receptor (AR) signaling pathway using the MDA cell line in the presence of 0.5 nM R1881 (AID 1259243); also: nearly all actives have a fitted effect of over 50% in size; also: potency is read from the fitted curve at half-maximal effect
In short: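 Stably transfected MDA-kb2 cells express luciferase from an MMTV promoter bearing both AR and GR response elements. Compounds plus 0.5 nM R1881 (final) were incubated 16 hr at 37C without CO2, then luminescence measured.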

[12] = target: Estrogen receptor (Homo sapiens) (UniProt P03372); test: qHTS assay to identify small molecule antagonists of the estrogen receptor alpha (ER-alpha) signaling pathway using the BG1 cell line in the presence of 0.1 nM 17-beta-estradiol (AID 1259244); also: nearly all actives have a fitted effect of over 50% in size; also: potency is read from the fitted curve at half-maximal effect
In short: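 Antagonist mode: compounds in DMSO are pinned onto VM7Luc4E2 reporter cells, 0.1 nM final 17beta-estradiol is added, and after 22 h at 37C luciferase luminescence is measured with ONE-Glo.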

[13] = qHTS assay to identify small molecule phospholipidosis (PLD) inducers (AID 1259344; active = well fitted curve in the direction sought with a large enough effect; an effect the other way counts as inactive or inconclusive)
In short: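 After 4 h attachment on collagen I, HepG2 cells were dosed with compound alongside LipidTOX Red, kept 24 h at 37 C, fixed, and imaged for lamellar phospholipid pits.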

[14] = qHTS assay to identify small molecule HDAC inhibitors (AID 1259364);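 also: wild-type HCT-116 cells with endogenous class I/II HDAC activity; top concentration of the series differs between compounds; nearly all actives have a fitted effect of over 45% in size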
In short: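 Cells (HCT-116, wild type) are seeded at 1,500 per well, incubated overnight, treated with compound in DMSO for 2 hr, then developed with HDAC-Glo I/II reagent for 30 min at room temperature.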

[15] = qHTS assay to identify small molecule HDAC inhibitors - cell viability counter screen (AID 1259365)
In short: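 Measured quantity is CellTiter-Glo luminescence from wild-type HCT-116 cells after compound incubation of 2hr at 37C, 5% CO2; reagent developed 30min at room temperature.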

[16] = qHTS assay to identify small molecule agonists of the sonic hedgehog signaling (Shh) pathway - cell viability counter screen (AID 1259366); also: nearly all actives have a fitted effect of over 50% in size; also: potency is read from the fitted curve at half-maximal effect
In short: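 In quantitative high-throughput format, 3T3 Gli1-Luc cells were exposed to compounds for 24hr and multiplexed for viability using CellTiter-Fluor, incubated 1hr at 37C before the fluorescence read.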

[17] = qHTS assay to identify small molecule antagonists of the sonic hedgehog signaling (Shh) pathway - cell viability counter screen (AID 1259367); also: nearly all actives have a fitted effect of over 55% in size; also: potency is read from the fitted curve at half-maximal effect
In short: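 Conditioned medium drove Shh signaling in 3T3 Gli1-Luc cells exposed to compounds at 37C and 5% CO2. Viability was determined from CellTiter-Fluor fluorescence, with reagent incubated 1 hr after 23 hr of treatment.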

[18] = qHTS assay to identify small molecule agonists of the sonic hedgehog signaling (Shh) pathway (AID 1259368; calls by dose curve;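 also: NIH/3T3-derived 3T3Gli1-Luc cells carrying a stable Gli1-driven firefly luciferase reporter; series mostly up to about 92 µM; nearly all actives have a fitted effect of over 15% in size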)
In short: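 Cells of a mouse NIH/3T3 clone stably expressing luciferase under the Gli1 transcriptional response element are exposed to test chemicals for 24 hr at 37 C. Pathway activation is detected as a rise in luminescence.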

[19] = qHTS assay to identify small molecule antagonists of the sonic hedgehog signaling (Shh) pathway (AID 1259369; calls by dose curve; also: nearly all actives have a fitted effect of over 45% in size; also: potency is read from the fitted curve at half-maximal effect)
In short: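 Cells are plated and held 4hr at 37 C, compounds (DMSO) are pinned in, conditioned medium is added to stimulate the pathway, and after 24hr luciferase reagent is added for 30min before luminescence is read.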

[20] = A CellTox Green Cytotoxicity Assay to monitor cytotoxicity in HepG2 cells - 8 hour (AID 1224890); also: nearly all actives have a fitted effect of over 45% in size; also: potency is read from the fitted curve at half-maximal effect
In short: as §1

Measured: Potency

Chain of Androgen receptor (Homo sapiens) (P10275 whole entry, looked up): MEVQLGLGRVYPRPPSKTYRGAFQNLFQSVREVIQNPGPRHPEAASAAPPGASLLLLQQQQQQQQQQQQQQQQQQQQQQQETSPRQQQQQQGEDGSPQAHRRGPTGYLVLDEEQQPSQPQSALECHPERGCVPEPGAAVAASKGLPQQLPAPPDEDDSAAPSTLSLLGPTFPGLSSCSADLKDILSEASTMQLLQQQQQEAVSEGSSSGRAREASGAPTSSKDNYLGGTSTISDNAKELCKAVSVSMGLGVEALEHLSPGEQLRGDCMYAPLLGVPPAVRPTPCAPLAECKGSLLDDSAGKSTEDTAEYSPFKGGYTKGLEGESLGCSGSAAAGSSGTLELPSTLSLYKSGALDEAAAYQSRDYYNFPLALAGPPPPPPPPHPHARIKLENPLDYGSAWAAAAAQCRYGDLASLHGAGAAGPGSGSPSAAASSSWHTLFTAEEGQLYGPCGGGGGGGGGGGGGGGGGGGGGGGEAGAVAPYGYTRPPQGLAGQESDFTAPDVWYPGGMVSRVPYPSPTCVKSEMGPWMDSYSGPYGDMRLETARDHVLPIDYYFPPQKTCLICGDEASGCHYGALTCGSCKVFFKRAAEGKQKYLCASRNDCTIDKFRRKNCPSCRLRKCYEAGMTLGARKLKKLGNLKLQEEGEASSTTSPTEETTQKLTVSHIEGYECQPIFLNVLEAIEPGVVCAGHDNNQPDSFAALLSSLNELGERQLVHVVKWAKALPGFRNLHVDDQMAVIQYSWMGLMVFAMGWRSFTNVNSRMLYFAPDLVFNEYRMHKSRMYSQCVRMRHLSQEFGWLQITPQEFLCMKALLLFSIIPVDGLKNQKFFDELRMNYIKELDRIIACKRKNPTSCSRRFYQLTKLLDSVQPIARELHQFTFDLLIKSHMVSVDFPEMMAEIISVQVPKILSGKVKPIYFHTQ
Chain of Estrogen receptor (Homo sapiens) (P03372 whole entry, looked up): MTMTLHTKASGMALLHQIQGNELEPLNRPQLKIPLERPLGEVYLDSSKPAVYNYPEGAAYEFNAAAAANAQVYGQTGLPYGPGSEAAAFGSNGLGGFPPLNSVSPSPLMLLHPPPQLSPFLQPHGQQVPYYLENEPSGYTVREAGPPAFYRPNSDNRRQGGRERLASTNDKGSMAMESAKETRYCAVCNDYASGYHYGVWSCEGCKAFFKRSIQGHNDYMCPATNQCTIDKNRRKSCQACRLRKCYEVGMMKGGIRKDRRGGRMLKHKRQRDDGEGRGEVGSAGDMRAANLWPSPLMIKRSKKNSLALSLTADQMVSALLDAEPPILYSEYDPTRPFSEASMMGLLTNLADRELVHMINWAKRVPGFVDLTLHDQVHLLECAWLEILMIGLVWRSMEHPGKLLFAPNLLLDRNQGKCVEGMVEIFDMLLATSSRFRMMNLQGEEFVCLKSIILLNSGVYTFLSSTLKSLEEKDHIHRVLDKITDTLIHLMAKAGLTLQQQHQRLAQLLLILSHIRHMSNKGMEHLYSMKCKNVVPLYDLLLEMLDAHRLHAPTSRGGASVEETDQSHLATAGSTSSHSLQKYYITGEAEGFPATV

COP(=S)(OC)Oc1ccc(Sc2ccc(OP(=S)(OC)OC)cc2)cc1
61.1 µM (active) and inactive: [11] | [12]
68.6 µM (active) and inactive: [19]
not listed: [20]
inactive: all other assays above

CC(C)Nc1ccc(Nc2ccccc2)cc1
inactive: [1] | [3] | [13] | [15] | [18]
active: [2] 43.6 µM | [4] 54.7 µM and 49 µM | [5] 17.3 µM and 19.5 µM | [6] 15.4 µM and 17.4 µM | [7] 54.9 µM | [9] 43.1 µM | [10] 60.9 µM | [12] 21.6 µM | [16] 24.2 µM and 24.3 µM | [17] 21.6 µM and 24.3 µM | [19] 5.43 µM

Oc1ccc(Cl)cc1Cl
not listed: [11] | [13] | [14] | [20]
inactive: all other assays above

CCC/C=N/O
not listed: [5] | [11] | [13]
inactive: all other assays above

CNC(=O)Oc1cccc2c1OC(C)(C)C2
not listed: [5] | [13] | [14]
inactive: all other assays above

C[C@]12CCC(=O)C=C1CC[C@@H]1[C@@H]2CC[C@@]2(C)[C@H]1CC[C@]2(C)O
30.9 µM (active) and inactive: [12]
44 µM (active) and inactive: [3]
19.7 µM (active) and inactive: [1]
active: [2] 22.1 µM | [5] 19.7 µM | [8] 14.3 µM and 9.52 µM | [19] 6.16 µM
not listed: [7] | [11] | [14] | [20]
inactive: all other assays above

CCCCOCC1CO1 (stereo not given)
inactive and 43.6 µM (active): [2] | [20]
inactive and 38.9 µM (active): [1]
inactive and 24.5 µM (active): [3]
not listed: [7] | [11] | [13]
inactive: all other assays above

CCC[CH2][Sn]([Cl])([Cl])[CH2]CCC
1.23 µM (active) and inactive: [12]
inactive: [1] | [8] | [14] | [18]
inactive and 49 µM (active): [3]
active: [2] 351 nM and 490 nM | [4] 701 nM and 616 nM | [6] 111 nM | [7] 786 nM and 24.5 µM | [20] 14 µM and 13.8 µM | [9] 1.74 µM and 2.43 µM | [10] 874 nM and 611 nM | [16] 276 nM and 433 nM | [17] 552 nM and 770 nM | [19] 196 nM and 243 nM

CSc1nc(NC(C)C)nc(NC(C)C)n1
active: [19] 0.766 µM
not listed: [11] | [13] | [20]
inactive: all other assays above

O=C1Nc2ccc(Cl)cc2C(c2ccccc2)=NC1O (stereo not given)
not listed: [11] | [12] | [14] | [19] | [20]
inactive: all other assays above

CC(C)(c1ccccc1)c1ccc(O)c(C(C)(C)c2ccccc2)c1
active: [2] 48.5 µM and 43.6 µM | [4] 54.4 µM and 43.6 µM | [6] 21.7 µM and 30.9 µM | [7] 43.2 µM | [20] 48.5 µM and 49 µM | [9] 61.1 µM | [12] 60.6 µM | [16] 60.6 µM and 54.5 µM | [17] 60.6 µM and 43.3 µM | [19] 30.4 µM and 13.7 µM
inactive: [1] | [3] | [8] | [14] | [15] | [18]

CC(C)(O)C#N
not listed: [5] | [11] | [12] | [13] | [20]
inactive: all other assays above

Cl
not listed: [5] | [11] | [12] | [13] | [14] | [20]
inactive: all other assays above

CCOP(=O)(O)OCC (tested in a mixture with another compound)
inactive and 54.5 µM (active): [3] | [6] | [20]
active: [19] 0.0482 µM
inactive: [1] | [8] | [9] | [15] | [18]
inactive and 38.6 µM (active): [2]
inactive and 48.6 µM (active): [4]
inactive and 54 µM (active): [10]
inactive and 42.9 µM (active): [17]
inactive and 48.2 µM (active): [16]
